Measured values as given in PubChem BioAssay (EPA / NIEHS).
Records with an inconclusive call do not appear. The source made the active and inactive calls. The calls were made as follows: active = hit-call score of the fitted dose curve at least 0.9, where 1 is the maximum; inconclusive = response in the unintended direction; inactive = score below 0.9.

Target: Hepatocyte nuclear factor 4-alpha (Homo sapiens) (UniProt P41235)
Test: ATG_HNF4a_TRANS: Attagene TRANS-FACTORIAL HepG2 Assay for human Hepatocyte Nuclear Factor 4 alpha (HNF4a) (AID 2282982)
Settings: HepG2 HNF4a transactivation reporter, mRNA readout
Description: ATG_TRANS is a cell-based, multiplexed-readout assay that uses HepG2, a human liver cell line, with measurements taken at 24 hours after chemical dosing in a 24-well plate.ATG_HNF4a_TRANS is one of 30 assay component(s) measured or calculated from the ATG_TRANS assay. It is designed to make measurements of mRNA induction, a form of inducible reporter, as detected with fluorescence intensity signals by Reverse transcription polymerase chain reaction (RT-PCR) and Capillary electrophoresis technology.Data from the assay component ATG_HNF4a_TRANS was analyzed into 1 assay endpoint. This assay endpoint, ATG_HNF4a_TRANS, was analyzed in the positive analysis fitting direction relative to DMSO as the negative control and baseline of activity. Using a type of inducible reporter, measures of mRNA for gain-of-signal activity can be used to understand the reporter gene at the transcription factor-level as they relate to the gene HNF4A. Furthermore, this assay endpoint can be referred to as a primary readout, because this assay has produced multiple assay endpoints where this one serves a reporter gene function. To generalize the intended target to other relatable targets, this assay endpoint is annotated to the nuclear receptor intended target family, where the subfamily is orphan.
Human liver HepG2 cells are transiently transfected with multiple reporter transcription units (MRTUs) in 6-well plates using FuGene 6 reagent (Roche; 3 ml FuGene/1 mg DNA). The MRTU constructs are regulated by a cis-regulating element (promoter). […] A major difference between the CIS and TRANS system is that in CIS activities of endogenous TFs are measured, whereas the TRANS assay evaluates changes in activities of exogenous, chimeric NR-Gal4 proteins. […] At the end of 24 hour incubation, total RNA was isolated using TriZol reagent (Invitrogen). The isolated RNA is then reverse-transcribed using oligo(dT) primer and Mo-MLV reverse transcriptase (Invitrogen) with DNAse I (Ambion) treatment for 30 min. The one-tenth of the produced cDNA was amplified by PCR using Taq DNA polymerase (Invitrogen) and two reporter sequence-specific primers. The PCR products were fluorescently labeled by primer extension with 6-arboxyfluorescein (6-FAM) 5'-labeled reporter sequence-specific primer (2 min at 95 C, 20 s at 68 C and 10 min at 72 C) and these products were digested with 5U of HpaI (New England Biolabs) for 2h at 37 C. The fragments were purified using Qiaquick PCR columns (Qiagen), analyzed on an ABI 3130xL genetic analyzer (Applied Biosystems) with peak positions identified by using a set of X-rhodamine (ROX)-labeled MapMarker1000 molecular weight standards (BioVentures). The raw capillary electrophoresis data was processed using Attagraph software (Attagene).

Sequence of Hepatocyte nuclear factor 4-alpha (Homo sapiens) (P41235 whole entry, looked up): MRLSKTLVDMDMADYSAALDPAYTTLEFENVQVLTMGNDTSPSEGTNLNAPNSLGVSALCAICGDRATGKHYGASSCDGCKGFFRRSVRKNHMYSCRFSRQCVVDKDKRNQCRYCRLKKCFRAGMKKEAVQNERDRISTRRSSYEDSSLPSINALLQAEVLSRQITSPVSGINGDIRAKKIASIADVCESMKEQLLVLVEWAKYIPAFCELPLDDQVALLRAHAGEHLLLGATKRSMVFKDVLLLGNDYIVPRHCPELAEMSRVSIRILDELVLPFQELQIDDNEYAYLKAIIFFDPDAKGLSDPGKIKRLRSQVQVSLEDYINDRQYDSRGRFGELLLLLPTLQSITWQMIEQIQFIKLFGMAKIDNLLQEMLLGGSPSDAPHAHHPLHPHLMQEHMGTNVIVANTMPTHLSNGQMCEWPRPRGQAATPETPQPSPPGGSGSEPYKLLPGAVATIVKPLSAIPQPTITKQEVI

Q: For `Cc1ccc(S(=O)(=O)NCl)cc1`, which outcome is on record?
A: inactive

Q: With `Nc1cc(Cl)c(N)c(Cl)c1` as the molecule, how does the outcome read?
A: inactive

Q: With `FC(F)(F)C(F)(F)C(F)(F)C(F)(F)C(F)(F)C(F)(F)C(F)(F)C(F)(F)F` as the molecule, how does the outcome read?
A: inactive

Q: `C1COCCN1` was tested. Which outcome did it give?
A: inactive

Q: `OCC(F)(F)C(F)(F)C(F)(F)F` was tested. Which outcome did it give?
A: inactive

Q: For `OCC(F)(F)C(F)(F)C(F)(F)C(F)F`, which outcome is on record?
A: inactive

Q: How did the outcome turn out when `O=C(O)C(F)(OC(F)(F)C(F)(OC(F)(F)C(F)(F)C(F)(F)F)C(F)(F)F)C(F)(F)F` (stereo not given) was run?
A: inactive

Q: With `CC(C)c1ccccc1N` as the molecule, how does the outcome read?
A: inactive

Q: For `C=CC(F)(F)C(F)(F)C(F)(F)C(F)(F)C(F)(F)C(F)(F)C(F)(F)C(F)(F)F`, which outcome is on record?
A: inactive

Q: `CCCCCCOC(=O)c1ccccc1O` was tested. Which outcome did it give?
A: inactive

Q: For `Cc1cc(C)cc(O)c1`, which outcome is on record?
A: inactive

Q: With `FC(F)(F)C(F)(F)CNCC(F)(F)C(F)(F)F` as the molecule, how does the outcome read?
A: inactive

Q: How did the outcome turn out when `Cc1cccc(N(C)C)c1` was run?
A: inactive

Q: How did the outcome turn out when `O=C(O)C(F)(F)C(F)(F)C(F)(F)C(F)(F)C(F)(F)C(F)(F)C(F)(F)C(F)(F)Cl` was run?
A: inactive

Q: With `CO[Si](OC)(c1ccccc1)c1ccccc1` as the molecule, how does the outcome read?
A: inactive

Q: How did the outcome turn out when `O=C(O)C(F)(F)C(F)(F)F` was run?
A: inactive

Q: For `O=C(OCCOCCOCCOC(=O)c1ccccc1)c1ccccc1`, which outcome is on record?
A: inactive

Q: With `CCCCCCCOC(=O)c1ccccc1C(=O)OCCCCCCC` as the molecule, how does the outcome read?
A: inactive

Q: `FC(F)(F)C(F)(F)C(F)(F)N(C(F)(F)C(F)(F)C(F)(F)F)C(F)(F)C(F)(F)C(F)(F)F` was tested. Which outcome did it give?
A: inactive

Q: Which outcome does the source give for `O=S(=O)(OCCOC(F)(F)F)C(F)(F)F` here?
A: inactive

Q: `COC(OC(C)=O)c1ccccc1` (stereo not given) was tested. Which outcome did it give?
A: inactive

Q: Which AC50 does the source give for `CCCCCCCCCCCCCCCC[N+](C)(C)Cc1ccccc1` here?
A: 24.8 µM (active)

Q: `FC(F)(F)C(F)(F)C(F)(F)C(F)(F)C(F)(F)C(F)(F)C(F)(F)Br` was tested. Which outcome did it give?
A: inactive

Q: How did the outcome turn out when `Oc1ccc(Nc2ccccc2)cc1` was run?
A: inactive

Q: How did the AC50 turn out when `C=CC(=O)OCC(F)(F)C(F)(F)C(F)(F)C(F)(F)COC(=O)C=C` was run?
A: 240 µM (active)

Q: How did the outcome turn out when `O=C(O)C(F)(F)C(F)(F)C(F)F` was run?
A: inactive

Q: For `c1ccc(B(c2ccccc2)c2ccccc2)cc1`, which outcome is on record?
A: inactive

Q: How did the outcome turn out when `CCCCCCOC(=O)c1ccccc1` was run?
A: inactive

Q: `CCO[Si](CCC(F)(F)C(F)(F)C(F)(F)C(F)(F)C(F)(F)C(F)(F)F)(OCC)OCC` was tested. Which outcome did it give?
A: inactive

Q: Which outcome does the source give for `O=C(O)C=C(C(F)(F)F)C(F)(F)F` here?
A: inactive

Q: For `CCCCOCCOCCOC(=O)CCCCC(=O)OCCOCCOCCCC`, which outcome is on record?
A: inactive

Q: For `CC(Cc1ccc(O)c(O)c1)C(C)Cc1ccc(O)c(O)c1` (stereo not given), which outcome is on record?
A: inactive

Q: Which outcome does the source give for `CC(=O)Nc1ccc(N=Nc2cc(C)ccc2O)cc1` here?
A: inactive

Q: With `CCCCCCC(C)OC(=O)CCCCC(=O)OC(C)CCCCCC` (stereo not given) as the molecule, how does the outcome read?
A: inactive

Q: `CCCCNc1ccccc1` was tested. Which outcome did it give?
A: inactive

Q: Which outcome does the source give for `CNC(=S)NC` here?
A: inactive

Q: For `Nc1ccc(S(=O)(=O)Nc2nccs2)cc1`, which outcome is on record?
A: inactive

Q: How did the outcome turn out when `O=C(Cl)C(F)(F)C(F)(F)C(F)(F)C(F)(F)C(F)(F)C(F)(F)C(F)(F)C(F)(F)F` was run?
A: inactive

Q: `CCCCCC=O` was tested. Which outcome did it give?
A: inactive

Q: With `CC/C=C\CCOC(=O)c1ccccc1` as the molecule, how does the outcome read?
A: inactive
